According to PubChem BioAssay (NCI):
The panel holds about 83,000 compounds, 20% with a hit somewhere; the sample as a whole holds those more often.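 Activity criterion: percent growth below 10, measured after cells in 96-well plates were exposed to a single compound concentration for 48 hours.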 Active and inactive are the calls of the source.

What was measured:
Experiment in all cases: NCI-60 one-dose screen, 48 h (100 = growth as untreated, 0 = no growth, -100 = all killed)
[1] = tested on: NCI-H226 lung; details: 10 µM
[2] = tested on: NCI-H322M lung; details: 10 µM unless noted
[3] = tested on: HOP-62 NSCLC; details: 10 µM unless noted
[4] = tested on: NCI-H460 lung; details: 10 µM unless noted
[5] = tested on: NCI-H522 lung; details: 10 µM
[6] = tested on: A549/ATCC NSCLC; details: 10 µM unless noted
[7] = tested on: 786-0 renal; details: 10 µM unless noted
[8] = tested on: COLO 205 colon; details: 10 µM unless noted
[9] = tested on: DU-145 prostate; details: 10 µM unless noted
[10] = tested on: K-562 leukemia; details: 10 µM unless noted
[11] = tested on: MALME-3M melanoma; details: 10 µM unless noted
[12] = tested on: MDA-MB-231 breast; details: 10 µM unless noted
[13] = tested on: RXF 393 renal; details: 10 µM unless noted
[14] = tested on: SF-268 CNS; details: 10 µM unless noted
[15] = tested on: SF-295 CNS; details: 10 µM unless noted
[16] = tested on: SF-539 CNS; details: 10 µM unless noted
[17] = tested on: UACC-257 melanoma; details: 10 µM unless noted
[18] = tested on: M14 melanoma; details: 10 µM unless noted
[19] = tested on: HOP-92 NSCLC; details: 10 µM unless noted

Measured: growth

CC(C)NCC(O)COc1ccc(CCOCC2CC2)cc1 (stereo unspecified)
inactive: [1] 90.7% | [2] 106% | [3] 104% | [4] 108% | [5] 118% | [6] 99.5% | [7] 100% | [8] 116% | [9] 111% | [10] 97.6% | [11] 103% | [12] 99.6% | [13] 97.1% | [14] 108% | [15] 108% | [16] 107% | [17] 108% | [18] 96.6%

CCCCC(CCCC)(S(=O)(=O)CC)S(=O)(=O)CC
inactive: [1] 95.2% | [3] 92.5% | [4] 104% | [19] 87.6% | [5] 87.3% | [6] 94.3% | [7] 98.6% | [8] 103% | [9] 107% | [10] 101% | [11] 99.8% | [12] 119% | [13] 98.9% | [14] 109% | [15] 100% | [16] 101% | [17] 101% | [18] 101%

FC(F)(F)c1cc(CNc2nc(Cl)ncc2Br)cc(C(F)(F)F)c1
inactive: [1] 93.9% | [3] 90.5% | [4] 95.6% | [19] 71% | [5] 62.3% | [6] 83% | [7] 84.6% | [8] 103% | [9] 98.9% | [10] 50.2% | [11] 91.1% | [12] 89% | [13] 92.6% | [14] 93.4% | [15] 88.4% | [16] 85% | [17] 80.8% | [18] 93.9%

Cc1nc2cc(Nc3nc(N4CCOCC4)nc(N4CCN(C)CC4)n3)ccc2n1Cc1ccccc1
inactive: [1] 71.3% | [3] 95% | [4] 107% | [19] 82.9% | [5] 92.6% | [6] 102% | [7] 97.5% | [8] 111% | [9] 114% | [10] 90.3% | [11] 106% | [12] 100% | [13] 101% | [14] 96.2% | [15] 95.2% | [16] 91.3% | [17] 99.2% | [18] 110%

O/N=C/c1cccs1
inactive: [1] 107% | [3] 94.3% | [4] 108% | [19] 94% | [5] 106% | [6] 98% | [7] 102% | [8] 119% | [9] 116% | [10] 87.2% | [11] 105% | [12] 112% | [13] 107% | [14] 111% | [15] 95% | [16] 96.9% | [17] 98.5% | [18] 105%

CCCCC/C=C\C/C=C/CCCCCCCCNC(=O)Nc1ccc([N+](=O)[O-])cc1
inactive: [1] 93.5% | [2] 120% | [4] 84.4% | [5] 41.5% | [6] 97% | [7] 102% | [8] 95% | [9] 47.3% | [11] 82.9% | [12] 77.8% | [13] 113% | [14] 42.5% | [15] 56.4% | [16] 107% | [17] 98.9% | [18] 77.9%
active: [19] -1.17%

COC1(OC)C2(Cl)C=C(c3ccccc3)C1(Cl)C(Cl)=C2Cl (stereo unspecified)
inactive: [1] 102% | [3] 93.9% | [4] 113% | [19] 77.7% | [5] 80.9% | [6] 99.8% | [7] 103% | [8] 108% | [9] 113% | [10] 88.8% | [11] 97.9% | [12] 110% | [13] 104% | [14] 101% | [15] 93.9% | [16] 91.5% | [17] 90.1% | [18] 97.2%

CCCCC(=O)N/N=C/c1cc(I)cc(I)c1O
inactive: [1] 73.3% | [3] 42.5% | [4] 28.1% | [19] 48.7% | [5] 60.5% | [6] 46.6% | [7] 56.9% | [8] 57% | [9] 51% | [10] 32.1% | [11] 75.8% | [12] 57% | [13] 74.6% | [14] 43.1% | [15] 41.2% | [16] 28.8% | [17] 41.8% | [18] 56.4%

O=C(Nc1ccc(Cl)c(Cl)c1)OCn1ncc2ccc([N+](=O)[O-])cc21
inactive: [1] 81.3% | [3] 71.6% | [4] 99.8% | [19] 62.6% | [5] 49.4% | [6] 82.8% | [7] 83.3% | [8] 93.2% | [9] 108% | [10] 88% | [11] 78.5% | [12] 75.7% | [13] 83.2% | [14] 82.3% | [15] 88.4% | [16] 78.1% | [17] 90.2% | [18] 94.7%

COc1ccc(-n2ncc3c4nc(OC)c(S(=O)(=O)c5ccccc5)cc4ccc32)cc1
inactive: [1] 45.3% | [3] 47.5% | [4] 78.9% | [19] 26.7% | [5] 61.3% | [6] 71.3% | [7] 47.2% | [8] 96.6% | [9] 73% | [10] 119% | [11] 56.9% | [12] 75.6% | [13] 35.1% | [14] 50.9% | [15] 84% | [16] 30.7% | [17] 76.9% | [18] 85%

CC1(C)N=C(N)N=C(N)N1c1cccc(/C=C/C=C/c2cccc([N+](=O)[O-])c2)c1
inactive: [1] 76.9% | [3] 104% | [4] 21.3% | [19] 70.7% | [5] 27.6% | [6] 28.2% | [7] 91.9% | [8] 29.7% | [9] 73% | [10] 20.6% | [11] 66.3% | [12] 81.3% | [13] 90.4% | [14] 42.5% | [15] 83.8% | [16] 15.9% | [17] 41.4% | [18] 74.5%

Brc1ccc(Br)nn1
active: [1] -26.8% | [2] -97.4% | [4] -21.9% | [19] -64.7% | [5] -33.2% | [6] 5.91% | [7] -81% | [8] -92.5% | [9] -91% | [11] -91% | [12] -65.6% | [13] -89.8% | [14] -74.4% | [15] -10.9% | [16] -53.1% | [17] -68.4% | [18] -76.4%

CCN(C(=O)c1ccc2c3c(cccc13)C=C2)c1ccccc1
inactive: [1] 93.3% | [3] 99.8% | [4] 111% | [19] 86.5% | [5] 79.1% | [6] 80.2% | [7] 91.1% | [8] 119% | [9] 113% | [10] 82.7% | [11] 90.1% | [12] 103% | [13] 102% | [14] 107% | [15] 93.6% | [16] 97.4% | [17] 97% | [18] 94.5%

Cc1nn(-c2ccccc2)c2nc3nc4c(c(N)c3c(-c3ccc(Cl)cc3)c12)CCC4
inactive: [1] 94.1% | [3] 101% | [4] 72.7% | [19] 80.4% | [5] 102% | [6] 84.8% | [7] 74% | [8] 67% | [9] 90.1% | [10] 27.7% | [11] 109% | [12] 88.1% | [13] 79.9% | [14] 102% | [15] 92.1% | [16] 90% | [17] 91.4% | [18] 98.6%

C=C(C)CCCC(C)CC#N (stereo unspecified)
inactive: [1] 99.4% | [3] 90.7% | [4] 107% | [19] 95.1% | [5] 90.3% | [6] 99.9% | [7] 97.3% | [8] 106% | [9] 105% | [10] 105% | [11] 88% | [12] 115% | [13] 105% | [14] 94.6% | [15] 94.3% | [16] 95.6% | [17] 104% | [18] 96.5%

Cn1c(=O)c(S(=O)(=O)c2ccccc2)cc2ccc3c(cnn3-c3ccc(Cl)cc3)c21
active: [5] -18.9%
inactive: [1] 55.6% | [3] 87.3% | [4] 80.7% | [19] 39.8% | [6] 65.5% | [7] 51.3% | [8] 100% | [9] 82.9% | [10] 91.6% | [11] 85.1% | [12] 75.7% | [13] 55.8% | [14] 80.6% | [15] 90.2% | [16] 45% | [17] 83.4% | [18] 83.7%
